Common to all, as to type: functional
Assay [1] concerns Plasmodium falciparum. The assay is described as follows: GSK_TCMDC: Inhibition of Plasmodium falciparum 3D7 in whole red blood cells, using parasite LDH activity as an index of growth. Test compounds present at 2uM.
Assay [2] relates to Plasmodium falciparum. The assay is described as follows: GSK_TCMDC: Inhibition of Plasmodium falciparum Dd2 in whole red blood cells, using parasite LDH activity as an index of growth. Test compounds present at 2uM.
The next assay deals with HepG2. The assay is described as follows: GSK_TCMDC: Percent inhibition of human HepG2 cell line. Test compounds present at 10uM.

As a reminder, the Inhibition is the percentage by which the read-out fell short of the control.

As to `O=C(O)C(F)(F)F.OCCN1CCN(Cc2ccc(-c3ccc(-c4nc5ccccc5[nH]4)cc3)cc2)CC1`, the values for the Inhibition in the assay on Plasmodium falciparum [1], with Plasmodium falciparum [2] and in the assay with HepG2 were 100%, 58% and 6%, respectively.
On the same counts, the results for `COc1ccccc1-c1csc(C(=O)NCC2CCN(Cc3ccc(C(C)C)cc3)C2)c1.O=C(O)C(F)(F)F` (stereo not drawn) are 81%, 6% and 24%.
Regarding `CCCCc1ccc2ncc(C(=O)OCC)c(O)c2c1`, the Inhibition was found to be 95% in the assay with Plasmodium falciparum [1], 96% with Plasmodium falciparum [2] and 3% with HepG2.
As to `CC1CCCN(Cc2cc(Cl)cc(Cl)c2O)C1` (stereo not drawn), the Inhibition in the assay with Plasmodium falciparum [1] is recorded as 89%; in the assay on Plasmodium falciparum [2], 77%; in the assay with HepG2, 22%.
On the same counts, the results for `CCOc1cc(Br)c(C(C)NC(=O)c2cccc(OC)c2)cc1OCC` (stereo not drawn) are 90%, 37% and 0%.
As to `COc1ccc(F)cc1-c1cccc(CNC2CCN(CC3Cn4c(=O)ccc5ccc(F)c3c54)CC2)c1.O=C(O)C(F)(F)F` (stereo not drawn), the Inhibition was 100% in the assay with Plasmodium falciparum [1], 27% in the assay with Plasmodium falciparum [2] and 46% in the assay with HepG2.
On the same counts, the results for `O=C(NCc1ccc(Cl)cc1)c1ccc(CN2CCCN(CC3CCCCC3)CC2)cc1.O=C(O)C(F)(F)F` are 84%, 5% and 18%.
On the same counts, the results for `FC(F)(F)c1cnc(Sc2nnc(-c3ccncc3)o2)c(Cl)c1` are 96%, 96% and 10%.
The like results for `CCC1(C)CC(CCNCc2ccccc2O)(c2ccccc2OC)CCO1.Cl` (stereo not drawn) were, in that order, 94%, 93% and 10%.
On to `Cc1ccc(-c2nc(N3CCN(C(=O)c4ccco4)CC3)c3ccccc3n2)cc1`, for which the Inhibition was 90% in the assay with Plasmodium falciparum [1], 75% with Plasmodium falciparum [2] and 0% in the assay with HepG2.
For the molecule `Cc1ccccc1Cc1cccc(/N=C(\N)Nc2ccc(Cl)cc2)n1`, the Inhibition was found to be 91% in the assay with Plasmodium falciparum [1], 56% in the assay with Plasmodium falciparum [2] and 48% in the assay with HepG2.
